NS1 inh – qHTS Assay for Inhibitors of Influenza NS1 Protein Function | AID 2326, 2010 | hit rate 0.4% among 270,000 | Potency, µM (series often up to 46.1 µM), inactives show top-dose activity, positive = more growth; calls by dose curve; note: potency is the fitted concentration of half-maximal effect; actives are rising curves; nearly all actives have a fitted effect of over 50% in size
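Growth recovery, yeast-based: influenza A NS1 expressed in S. cerevisiae causes slow growth, and suppressors are detected by OD600. The parent strain without NS1 is used as positive control.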
Shiga toxin inh – A qHTS for Small Molecule Inhibitors of Shiga Toxin | Vero cells, Shiga toxin protein synthesis inhibition reporter | inhibition, % at 38.7 µM | hit rate 9.2% among 290,000; in the data active = inhibition mostly above about 28%, no sharp cut-off; inactive = mostly below about 43%; note: 0% is about no effect
SARS PLpro yeast – qHTS of Yeast-based Assay for SARS-CoV PLP. Potency, µM (series often up to 32.9 µM), without a hit: at the highest dose activity, positive = growth rescue, usual class: activators. hit rate 0.19% among 330,000. S. cerevisiae expressing SARS-CoV PLpro, growth rescue; calls by dose curve; note: potency is the fitted concentration of half-maximal effect; 0% is about no effect; nearly all actives have a fitted effect of over 55% in size
Pf growth 96h – Primary qHTS for delayed death inhibitors of the malarial parasite plastid, 96 hour incubation | P. falciparum luciferase reporter growth, 96 h | hit rate 6.9% among 320,000 | Potency, µM (top dose mostly 28.7 µM), without a hit: at the highest dose activity change, negative = inhibition, usual class: inhibitors; note: potency is the fitted concentration of half-maximal effect; % is set by controls: 0 for no effect and ±100 for the full control effect
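Two parasite generations (96 h, 37 C, 5% CO2) of compound exposure in infected erythrocytes (0.05% parasitemia, 2% hematocrit). Luciferase-reporter P. falciparum; decreased luminescence indicates inhibited growth, aimed at apicoplast-acting delayed death.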
Pf growth 48h – Primary qHTS for delayed death inhibitors of the malarial parasite plastid, 48 hour incubation | P. falciparum luciferase growth in erythrocytes, 48 h | Potency, µM (top dose mostly 28.7 µM), inactives show at the highest dose activity change, negative = inhibition, actives largely listed as inhibitors | hit rate 5.9% among 310,000 | AID 504832, 2011; note: potency is the fitted concentration of half-maximal effect; % is set by controls: 0 for no effect and ±100 for the full control effect
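Growth was read as firefly luciferase luminescence after a 48 h, 37 C, 5% CO2 exposure of compounds to reporter-bearing P. falciparum cultures (0.1% parasitemia, 2% hematocrit final) in Albumax-supplemented RPMI 1640.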
Cycloheximide cs – Cycloheximide Counterscreen for Small Molecule Inhibitors of Shiga Toxin; cell reporter, cycloheximide protein synthesis inhibition counterscreen; max response, %; hit rate 12% among 300,000; in the data active = max response mostly above about 13%, no sharp cut-off; inactive = mostly below about 14%; note: read at 38.3 µM for the half of the compounds with a filed dose; 0% is about no effect
* = called active by the depositor; ? = inconclusive; . = no result given. The list is not random: actives were taken first. Their share in the collection is about 21%. Unless noted, calls come from the whole dose curve; as a rule, active = well fitted inhibition curve with a large enough effect; inconclusive = small, poorly fitted or top-dose-only effect, or another doubt; inactive = no such curve, though single readings can be large or run the other way.

SMILES	NS1 inh	Shiga toxin inh	SARS PLpro yeast	Pf growth 96h	Pf growth 48h	Cycloheximide cs
CSc1cccc(NC(=S)N2CCCN(Cc3ccc(F)cc3)C2)c1	.	25	-1%	-1%	?	11
CC1=C(C(=O)OCc2ccc3c(c2)OCO3)C(c2cccc([N+](=O)[O-])c2)NC(=O)N1 (configuration not stated)	.	-18	2%	31%	5%	2
COC(=O)c1nn(-c2ccc(-c3ccccc3)cc2)cc1O	-23%	22	-11%	20%	-28%	29*
CCOC(=O)Cc1c(C)nc2c(-c3ccc(Cl)cc3)c[nH]n2c1=O	-9%	25	2%	51%	?	-2
CN(c1nc(-c2ccccc2)cs1)C1CCS(=O)(=O)C1 (configuration not stated)	-5%	61*	-2%	-5%	35%	20*
O=C(O)c1cccnc1SCC(=O)N1CCCc2ccccc21	-2%	99*	-2%	5%	15%	47*
Cc1[nH]c(C)c(S(=O)(=O)N2CCN(c3ccc(Cl)cc3)CC2)c1C(=O)N1CCCC1	-8%	-6	11%	27%	5%	1
COc1ccc(NC(=O)CN(C)C(=O)c2oc3ccccc3c2C)cc1	.	26	-1%	3.7µM*	?	15
Cc1cnc(NC(=O)c2ccco2)s1	-35%	125*	4%	181%	188%	34*
Cc1c(C(=O)N2CCN(c3ccccc3)CC2)sc2ncnc(N3CCN(c4ccccn4)CC3)c12	12%	-5	-14%	30%	?	-6
Cn1cc(CCNC(=O)C2CCC(=O)N(CCc3ccc(Cl)cc3)C2)cn1 (configuration not stated)	2%	-10	1%	-21%	22%	2
COc1ccc([C@@H](C)NC(=O)c2ccc3oc(C(C)C)nc3c2)cc1	-15%	74*	.	0.66µM*	47%	50*
C/C(=C\C(=O)c1cccnc1)Nc1ccc(O)cc1	1%	26*	-7%	-20%	.	28*
CC(=O)Nc1ccc(NC(=O)CC(NC(=O)c2ccccc2)c2ccccc2)cc1 (configuration not stated)	10%	-4	0%	-4%	10%	4
O=C(/C=C\c1ccccc1)NCC(=O)N/N=C/c1ccc(O)cc1O	-4%	-6	0%	?	?	9
COCCn1c(C)cc(/C=N/NC(=O)c2cc3ccccc3cc2O)c1C	.	.	-7%	9.3µM*	3.7µM*	.
CC1CCCN(Cc2ccc(OCc3ccccc3)cc2)C1 (configuration not stated)	-12%	77	-7%	157%	0%	22*
COc1ccc2cc(CO)c(Cl)nc2c1	.	2	-2%	-11%	1%	14
COC(=O)c1oc2ccccc2c1NC(=O)/C=C/C(=O)O	6%	2	-3%	15%	-7%	6
CCCN(CCC)CCCNC(=O)c1cc2c(=O)[nH]c3ccccc3c2s1	3%	-14	8%	?	?	11
C=CCn1c(=O)[nH]c2cc(C(=O)N3CCN(c4ccc(C(C)=O)cc4)CC3)ccc2c1=O	-9%	13	-12%	6.6µM*	.	11
Cc1cc(NC2CCCC2)n2nc(C)c(-c3ccccc3)c2n1	-10%	38	-9%	?	?	29*
Cc1cc(=O)oc2cc(NC(=O)c3ccnn3C)ccc12	-3%	26	6%	?	88%	17*
Cc1ccc(-n2ncc3c(N4CCCC(C)C4)ncnc32)c(C)c1 (configuration not stated)	5%	83*	-2%	98%	125%	65*
O=C(Nc1nnc(COc2ccc(Br)cc2)s1)c1ccco1	-21%	-11	1%	10%	11%	-1
SMILES	NS1 inh	Shiga toxin inh	SARS PLpro yeast	Pf growth 96h	Pf growth 48h	Cycloheximide cs
CCc1nc2c(c(=O)c3ccccc3n2C)c(=O)n1-c1ccc(F)cc1	10%	11	-22%	?	28%	3
CCOC(=O)c1c(N)sc(-c2ccccc2)c1C	6%	68*	15%	12%	53%	34*
COc1ccccc1CN1CN(S(=O)(=O)c2ccccc2)c2nc3ccccc3nc21	12%	110*	4%	?	?	31*
O=C1S/C(=C/c2ccc(N3CCOCC3)o2)C(=O)N1Cc1c(F)cccc1Cl	-1%	1	-23%	.	5%	6
Cc1c2cnn(-c3ccccc3)c(=O)c2c(C)n1CCCC(=O)NCCN1CCN(C)CC1	1%	22	-2%	1%	23%	7
O=C(CNC(=O)c1cc2ccccc2o1)NCc1cccs1	9%	13	5%	28%	-5%	-2
Nc1nc(CN2CCN(Cc3ccccc3)CC2)nc(Nc2ccccc2)n1	-4%	-3	-5%	13µM*	?	5
COc1ccc([N+](=O)[O-])cc1NCC(=O)Nc1cccc(S(=O)(=O)N2CCCC2)c1	.	.	-3%	?	5.2µM*	.
COc1cc(/C=N/Nc2nncc3ccccc23)cc(OC)c1OC	-4%	87*	-2%	164%	132%	39*
Cc1cc(NC(=O)CSc2nnc(C3CC3)n2N)c([N+](=O)[O-])cc1C	.	-11	-5%	23%	5%	-3
CCc1noc(C)c1C(=O)Nc1nnc(C(CC)CC)s1	.	.	-10%	-29%	?	.
Fc1ccccc1COc1ccc(-c2nnn(Cc3ccccc3F)n2)cc1	0%	13	12%	.	.	-1
CC(/C=C/c1ccccc1)=N/NC(=O)c1cccc(Br)c1	-2%	111	-3%	?	?	20*
Cc1ccc(OCC(=O)NCC2CCCO2)c(C)c1 (configuration not stated)	-1%	34	1%	19%	18%	39*
C[C@H](NC(=O)Cc1cccc2ccccc12)C(=O)N1CCOCC1	.	.	-10%	.	.	.
COCCCNC(=O)C(C#N)c1nc2ccccc2nc1N1CCCC1 (configuration not stated)	3%	-15	5%	7.4µM*	8.3µM*	-4
OC(c1cc(-c2ccc(C(F)(F)F)cc2)nc(C(F)(F)F)c1)C1CCCCN1 (configuration not stated)	9%	-13	1%	0.0083µM*	0.1µM*	-10
COc1ccc(S(=O)(=O)N(CC(=O)N2CCCCCC2)c2ccccc2OC)cc1	-3%	-17	-1%	?	?	-4
Cc1ccc(C(=O)Nc2ccccc2OC(F)F)cc1	-17%	45*	-9%	29%	.	37*
CCOc1ccc(-n2c(SC(C)C)nc3c(c2=O)SCC3)cc1	0%	-8	7%	151%	8.3µM*	2
Cn1c(SCc2cccc(C#N)c2)nc2ccccc2c1=O	-28%	-2	-1%	69%	10µM*	-1
CCOc1ccc(S(=O)(=O)Nc2cc(S(=O)(=O)N(CC)CC)ccc2N2CCCC2)cc1	5%	-6	10%	1.3µM*	7.4µM*	1
CC[C@]12c3[nH]c4ccccc4c3CCN1C(=O)C(CC(=O)NCCCn1ccnc1)C[C@@H]2C(=O)N1CCN(C(=O)c2ccco2)CC1 (some centres not stated)	.	.	-5%	.	.	.
CSc1nc(C)cc(SCC(=O)N/N=C/c2ccccc2)n1	5%	-7	-5%	-19%	-4%	0
O=C(Cn1nnc2ccccc2c1=O)NCCc1ccccc1	3%	25*	-7%	-24%	-7%	15

Screens deposited in PubChem BioAssay by National Center for Advancing Translational Sciences (NCATS).
